Consider nine compounds from PubChem BioAssay.

Assay [1] can be described thus: E. coli DRC41 culture turbidity changes, primary screen, E. coli filamentation inducer project, strain DRC41, OD650, 48 h (AID 1152).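 Note: E. coli MC1000 strain DRC41 lacking acrAB efflux pump and sulA.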 As to conditions: E. coli DRC41 (acrAB sulA), higher = more signal, called active from +8 up or from −8 down.
Assay [2] can be described thus: small-molecule binders of probe aLefty1, primary screen, biochemical, small-molecule microarray, 635/667 nm fluorescence (AID 1153).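 Note: score merges spot fluorescence with signal-to-noise ratio from the scanned slide images.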 As to conditions: higher = more signal.
A short description of assay [3]: PSAC antagonists in infected red cells, primary screen, cell-based, P. falciparum Indochina, OD700, 1 h (AID 1154). The settings on record: P. falciparum Indochina infected RBC osmotic lysis, higher = more signal, called active from +8 up or from −8 down.
A short description of assay [4]: PSAC antagonists in infected red cells, primary screen, cell-based, P. falciparum Indochina, OD700, 2 h (AID 1155).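 Note: lysis reports solute entry through the parasite surface anion channel PSAC; channel blockers reduce lysis of infected cells.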 As to conditions: P. falciparum Indochina infected erythrocytes, osmotic lysis OD700; higher = more signal, called active from +8 up or from −8 down.
Assay [5] in a line: osmotic lysis modulators in infected erythrocytes, primary screen, PSAC antagonist project, cell-based, P. falciparum Indochina, OD700, 3 h (AID 1156). As to conditions: higher = more signal, called active from +8 up or from −8 down.
Assay [6] is described as follows: PSAC antagonists in infected red cells, primary screen, cell-based, P. falciparum Indochina, OD700, 18 h (AID 1157). As to conditions: P. falciparum Indochina infected erythrocytes, osmotic lysis OD700, 18 h; higher = more signal, called active from +8 up or from −8 down.
Assay [7] in a line: modulators of S6 phosphorylation in cells, primary screen, cell-based, A549, cytoblot, luminescence, serum-stimulated (AID 1158).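 Note: serum-stimulated A549 lung adenocarcinoma cells; signal is phosphorylated S6 detected by cytoblot immunostaining with HRP secondary.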 The settings on record: A549 phospho-S6 cytoblot, 5 h, higher = more signal.
Assay [8] concerns the target NADPH oxidase 2 (Homo sapiens) (UniProt P04839). The experiment in a line: NOX2-dependent H2O2 signal modulators, primary screen, NOX inhibitor project, cell-based, HEK293-NOX2, PMA-stimulated, Amplex Red fluorescence (AID 1159). Note: test concentration not given here. As to conditions: 45 min, higher = more signal, called active from +8 up or from −8 down.
Assay [9] concerns the target NADPH oxidase 4 (Homo sapiens) (UniProt Q9NPH5). The experiment in a line: NOX4-dependent H2O2 signal modulators, primary screen, NOX inhibitor project, cell-based, HEK293-NOX4, tetracycline-induced, Amplex Red fluorescence (AID 1160). As to conditions: 45 min, higher = more signal, called active from +8 up or from −8 down.
Assay [10] has as its target NADPH oxidase 5 (Homo sapiens) (UniProt Q96PH1). The assay is described as follows: NOX5-dependent H2O2 signal modulators, primary screen, NOX inhibitor project, cell-based, HEK293-NOX5, Amplex Red fluorescence (AID 1161). As to conditions: HEK293-NOX5, ionomycin, 45 min, higher = more signal.
Assay [11] can be described thus: A549 cell viability effects, profiling panel, calcein-AM fluorescence, 48 h, basal (AID 1162). Note: test concentration not given here. As to conditions: higher = more signal.
Assay [12] is described as follows: adipocyte viability effects, profiling panel, cell-based, 3T3-L1 adipocytes, calcein-AM fluorescence, 48 h, basal (AID 1163). Note: test concentration not given here. The settings on record: 3T3-L1 adipocytes viability, higher = more signal.
Assay [13] is described as follows: HepG2 cell viability effects, profiling panel, calcein-AM fluorescence, 48 h, basal (AID 1164). Note: test concentration not given here. As to conditions: higher = more signal.
Assay [14] can be described thus: MM1S cell viability effects, profiling panel, calcein-AM fluorescence, 48 h, basal (AID 1165).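 Note: viability of MM1S multiple myeloma cells under basal unstimulated conditions; test concentration not given here.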 As to conditions: higher = more signal.
Assay [15] can be described thus: basal RPMI8226 viability, no added stimulus, profiling panel, cell-based, calcein-AM fluorescence, 48 h, PK04 Diversity Set (AID 1166).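 Note: cells grown under basal conditions without added stimulus; test concentration not given here.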 The settings on record: RPMI8226 myeloma viability, higher = more signal.
The nature of assay [16]: basal HepG2 mitochondrial membrane potential changes, profiling panel, cell-based, JC-1 fluorescence, 24 h, 100 nL compound (AID 1167). Note: test concentration not given here. As to conditions: higher = more signal.
Assay [17] can be described thus: basal 3T3-L1 adipocyte mitochondrial potential changes, profiling panel, cell-based, JC-1 fluorescence, 3T3-L1 adipocytes, 24 h, 100 nL compound (AID 1168). Note: test concentration not given here. As to conditions: JC-1 mitochondrial fluorescence, higher = more signal, called active from +8 up or from −8 down.
Assay [18] in a line: basal RPMI8226 mitochondrial membrane potential changes, profiling panel, cell-based, JC-1 fluorescence, 24 h, 100 nL compound (AID 1169). Note: test concentration not given here. The settings on record: RPMI8226 myeloma, JC-1 mitochondrial potential fluorescence, higher = more signal.
Assay [19] is described as follows: basal MM1S mitochondrial membrane potential changes, profiling panel, cell-based, JC-1 fluorescence, 24 h, 100 nL compound (AID 1170). Note: test concentration not given here. The settings on record: higher = more signal.
Assay [20] is described as follows: A549 lung cancer cell viability effects, profiling panel, resazurin fluorescence, 24 h, PK04 Diversity Set (AID 1171). Note: test concentration not given here. As to conditions: higher = more signal, called active from +8 up or from −8 down. A general note: Resazurin is reduced to fluorescent resorufin, in cell work by metabolically active cells.

Active and inactive are the calls of the source.

Sequence of NADPH oxidase 5 (Homo sapiens) (Q96PH1 whole entry, looked up): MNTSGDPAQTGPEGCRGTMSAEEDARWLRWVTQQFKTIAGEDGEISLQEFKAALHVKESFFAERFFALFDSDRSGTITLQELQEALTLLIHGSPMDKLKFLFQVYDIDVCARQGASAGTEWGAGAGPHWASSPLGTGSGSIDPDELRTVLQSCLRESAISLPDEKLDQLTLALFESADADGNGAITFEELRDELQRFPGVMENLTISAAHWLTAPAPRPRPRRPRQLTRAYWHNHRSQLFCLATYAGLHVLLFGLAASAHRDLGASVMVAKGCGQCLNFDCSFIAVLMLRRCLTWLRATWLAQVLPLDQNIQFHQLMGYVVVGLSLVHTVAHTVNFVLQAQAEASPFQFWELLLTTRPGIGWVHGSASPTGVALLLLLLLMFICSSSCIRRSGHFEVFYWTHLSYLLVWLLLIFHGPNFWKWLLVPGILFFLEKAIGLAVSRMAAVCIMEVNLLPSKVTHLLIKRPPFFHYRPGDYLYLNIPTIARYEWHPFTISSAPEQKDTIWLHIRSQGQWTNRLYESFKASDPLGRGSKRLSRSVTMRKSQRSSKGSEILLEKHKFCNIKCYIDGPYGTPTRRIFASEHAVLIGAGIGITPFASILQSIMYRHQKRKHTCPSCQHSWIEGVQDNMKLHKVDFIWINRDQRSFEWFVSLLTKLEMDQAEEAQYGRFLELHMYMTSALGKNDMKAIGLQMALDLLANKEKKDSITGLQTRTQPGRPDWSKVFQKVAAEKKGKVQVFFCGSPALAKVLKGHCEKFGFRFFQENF
Sequence of NADPH oxidase 4 (Homo sapiens) (Q9NPH5 whole entry, looked up): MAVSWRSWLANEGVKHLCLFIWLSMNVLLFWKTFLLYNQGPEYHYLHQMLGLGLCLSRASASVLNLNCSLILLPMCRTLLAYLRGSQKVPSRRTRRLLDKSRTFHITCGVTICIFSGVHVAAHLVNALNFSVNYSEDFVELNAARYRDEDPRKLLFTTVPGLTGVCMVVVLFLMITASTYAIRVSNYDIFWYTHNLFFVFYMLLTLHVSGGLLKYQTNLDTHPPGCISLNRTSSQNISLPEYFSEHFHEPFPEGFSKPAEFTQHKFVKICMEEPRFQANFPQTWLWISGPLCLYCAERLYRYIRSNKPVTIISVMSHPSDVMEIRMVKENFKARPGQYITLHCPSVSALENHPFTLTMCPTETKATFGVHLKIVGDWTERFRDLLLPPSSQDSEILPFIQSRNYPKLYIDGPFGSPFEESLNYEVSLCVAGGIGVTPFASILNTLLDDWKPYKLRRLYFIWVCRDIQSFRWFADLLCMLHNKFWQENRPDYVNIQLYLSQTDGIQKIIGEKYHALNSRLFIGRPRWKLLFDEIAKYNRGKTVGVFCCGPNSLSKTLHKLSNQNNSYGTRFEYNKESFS
Sequence of NADPH oxidase 2 (Homo sapiens) (P04839 whole entry, looked up): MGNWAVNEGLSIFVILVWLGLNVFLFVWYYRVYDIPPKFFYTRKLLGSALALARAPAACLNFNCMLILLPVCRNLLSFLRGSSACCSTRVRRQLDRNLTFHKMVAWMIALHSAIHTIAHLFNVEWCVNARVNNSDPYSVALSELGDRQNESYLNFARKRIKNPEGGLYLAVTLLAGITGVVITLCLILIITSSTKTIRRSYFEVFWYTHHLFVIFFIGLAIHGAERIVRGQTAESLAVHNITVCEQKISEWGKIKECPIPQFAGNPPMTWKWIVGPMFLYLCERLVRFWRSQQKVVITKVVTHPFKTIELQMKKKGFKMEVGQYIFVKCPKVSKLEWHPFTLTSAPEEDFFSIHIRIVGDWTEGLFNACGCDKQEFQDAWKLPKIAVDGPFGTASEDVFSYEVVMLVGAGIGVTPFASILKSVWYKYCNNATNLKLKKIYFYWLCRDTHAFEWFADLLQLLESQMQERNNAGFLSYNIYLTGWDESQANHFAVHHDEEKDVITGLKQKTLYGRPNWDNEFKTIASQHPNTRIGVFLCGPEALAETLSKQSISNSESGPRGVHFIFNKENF

Consider `C=C(C(=O)CC[C@@H](OC(C)=O)c1ccc(OCCO)cc1)C(C)C`, for which the z-score in assay [1] was 0.0045 (inactive); in assay [3], 3.04 (inactive); in assay [4], 0.584 (inactive); in assay [5] it was 0.652 (inactive); in [6], 0.332 (inactive); in assay [7] it was -0.579. Also, the z-score in [8] was -1.37 (inactive); in assay [9] it was -1.21 (inactive); in [10] it was -1.77; in assay [11] it was -0.382; in assay [12] it was -0.0315; in assay [13], 0.185. In addition, the z-score is -1.06 in [14]; 0.16 in [15]; -0.637 in assay [16]; -0.191 (inactive) in assay [17]; 0.0885 in assay [18]; 0.109 in assay [19]. In addition, the z-score in [20] was -0.222 (inactive). In addition, the composite z-score in assay [2] was -0.142.
Turning to `C=C(CCCC)/C(=C/C[C@H](OC(C)=O)c1ccc(CO)o1)c1cc(C(=O)OC)ccc1OC`, the z-score in [1] was 0.302 (inactive); in [3] it was 1.99 (inactive); in [4] it was -0.526 (inactive); in assay [5], 1.62 (inactive); in [6] it was -2.02 (inactive); in [7], 1.61. In addition, the z-score is -0.764 (inactive) in assay [8]; -0.262 (inactive) in [9]; -1.54 in assay [10]; -0.0865 in assay [11]; 1.03 in [12]; -0.888 in assay [13]. Also, the z-score was -2.21 in [14]; -2.15 in assay [15]; -0.854 in assay [16]; -0.356 (inactive) in assay [17]; 0.292 in [18]; 0.6 in assay [19]. Besides, in [20], the z-score is -0.684 (inactive). This compound also came in with a composite z-score in assay [2] of -0.0501.
In the case of `CCCCCCC#C[Si](O[C@H](c1ccccc1)c1cn([C@H](C)c2ccccc2)nn1)(C(C)C)C(C)C`, the z-score was 2.21 (inactive) in [1]; 1.18 (inactive) in assay [3]; -0.0458 (inactive) in assay [4]; -0.0391 (inactive) in assay [5]; -0.0352 (inactive) in assay [6]; 0.138 in assay [7]. Moreover, the z-score in assay [8] was 0.054 (inactive); in [9] it was -0.749 (inactive); in assay [10], 0.268; in [11], -0.577; in assay [12], -1.2; in assay [13], 0.0417. The z-score was 0.227 in assay [14]; 0.0204 in assay [15]; 3.36 in [16]; -0.0744 (inactive) in [17]; -0.846 in assay [18]; -1.19 in assay [19]. In assay [20], the z-score was 2.74 (inactive). In [2], this compound showed a composite z-score of -0.234.
In the case of `O=C1C2C=CC(C(O)c3ccc(-c4ccccc4)s3)N(Nc3ccccc3F)C2C(=O)N1c1ccccc1` (stereo not given), the z-score in [1] is -1.69 (inactive); in [3], 4.17 (inactive); in assay [4], 1.66 (inactive); in [5], 0.8 (inactive); in [6] it was 1.27 (inactive); in assay [7], -0.501. Moreover, the z-score in assay [8] is -0.49 (inactive); in assay [9], -4.68 (inactive); in assay [10], -3.41; in [11], -1.07; in assay [12] it was -0.0797; in assay [13], -0.297. Also, the z-score is -0.0003 in assay [14]; -1.3 in [15]; -2.29 in assay [16]; -1.57 (inactive) in [17]; -0.35 in [18]; -0.0666 in assay [19]. Moreover, the z-score in assay [20] is -1.7 (inactive). This compound also displayed a composite z-score in assay [2] of 0.282.
As for `COc1ccc([Si](C)(C)[C@H]2[C@H](CCO)O[C@@]3(C(=O)N(Cc4ccccc4)c4ccc(N5C(=O)COc6ccccc65)cc43)[C@@H]2C)cc1`, the z-score was 0.592 (inactive) in assay [1]; 5.33 (inactive) in assay [3]; 2.16 (inactive) in assay [4]; 1.3 (inactive) in [5]; 1.65 (inactive) in assay [6]; 2.08 in assay [7]. Further, the z-score is -1.74 (inactive) in assay [8]; 1.53 (inactive) in assay [9]; 0.595 in assay [10]; -0.831 in assay [11]; 0.281 in [12]; -3.01 in assay [13]. Further, the z-score in assay [14] was -3; in assay [15] it was -3.25; in assay [16], -0.111; in [17] it was 1.46 (inactive); in assay [18], -0.855; in [19], -1.47. Further, the z-score in assay [20] was -1.74 (inactive). The same compound registered a composite z-score in assay [2] of 0.167.
On to `CCOC(=O)C[C@H]1[C@H](OC(=O)c2cc3ccccc3oc2=O)[C@@H](NC(=O)c2ccc3ccccc3c2)c2cc(OCCCO)ccc2N1C(=O)c1ccccc1`, for which the z-score is 0.734 (inactive) in assay [1]; 1.22 (inactive) in assay [3]; -1.04 (inactive) in assay [4]; 0.519 (inactive) in [5]; -2.59 (inactive) in assay [6]; 1.2 in assay [7]. For the same compound, the z-score in [8] is -0.539 (inactive); in assay [9], -0.928 (inactive); in assay [10], 0.53; in [11] it was 0.659; in [12], 2.7; in assay [13], 0.582. The z-score was 0.0168 in assay [14]; -0.608 in assay [15]; -1.3 in [16]; 0.571 (inactive) in assay [17]; 0.416 in [18]; 0.755 in assay [19]. The z-score in assay [20] is -1.01 (inactive). The compound also came in with a composite z-score in [2] of 0.201.
For `C=CCN1C(=O)[C@]2(COC(c3ccc(OCCCO)cc3)=N2)Cc2ccccc21`, the z-score is 0.773 (inactive) in assay [1]; 23.7 (active) in assay [3]; 7.4 (inactive) in assay [4]; 3.23 (inactive) in assay [5]; 0.181 (inactive) in assay [6]; 1.3 in [7]. For the same compound, the z-score in assay [8] is -2.29 (inactive); in [9], 0.0437 (inactive); in assay [10], -2.56; in assay [11], 0.78; in [12], 1.94; in [13], 0.641. Besides, the z-score is -1.22 in [14]; -0.326 in [15]; 0.53 in assay [16]; 0.625 (inactive) in [17]; -0.808 in assay [18]; -0.599 in [19]. In addition, the z-score in [20] was -0.183 (inactive). Besides, the composite z-score in assay [2] was 0.228.
With `CN(C)CCCCNC(=O)[C@@H]1C[C@@H]2C(=O)N[C@@H](CCCCN)C(=O)N2[C@@H]1c1cccc(OCCO)c1`, the z-score in assay [1] was -0.389 (inactive); in [3], 2.51 (inactive); in assay [4], 0.337 (inactive); in assay [5], -1.21 (inactive); in assay [6] it was -0.0182 (inactive); in assay [7] it was -0.446. Further, the z-score is 1.36 (inactive) in [8]; 1.05 (inactive) in assay [9]; 1.43 in assay [10]; -0.144 in assay [11]; -0.736 in assay [12]; -1.03 in assay [13]. Further, the z-score in assay [14] is -0.058; in assay [15], 0.376; in [16], -1.01; in assay [17] it was -0.0937 (inactive); in assay [18], -0.737; in assay [19] it was -0.0289. Further, the z-score in [20] is -0.391 (inactive). For the same compound, in assay [2], the composite z-score amounted to 0.837.
As for `C=CC[C@@]1(C(=O)NCc2ccccc2)N=C(c2ccc(OCCCO)cc2)O[C@@H]1c1ccccc1CN=[N+]=[N-]`, the z-score is -1.52 (inactive) in [1]; 24 (active) in assay [3]; 8.62 (active) in assay [4]; 2.14 (inactive) in [5]; 1.15 (inactive) in assay [6]; -0.387 in [7]. Further, the z-score in assay [8] is -1.15 (inactive); in [9], -0.499 (inactive); in assay [10] it was 0.694; in [11], -0.651; in [12], 0.115; in [13], -1.09. Moreover, the z-score in assay [14] is -1.84; in assay [15], -3; in assay [16], -0.675; in assay [17], -1.85 (inactive); in [18] it was -0.979; in assay [19] it was -0.975. Besides, the z-score in assay [20] is -1.23 (inactive). This compound also had a composite z-score in [2] of 0.791.
